# In PubChem BioAssay (NCI):
# Several values for one entry are separate records, joined by “and”; a condition that tells them apart may be missing. Identical values can stand only once. Compounds without any hit were thinned out: in the full panel of roughly 83,000, 20% have a hit.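 Plates (96-well) were seeded with cells, treated with compound at one concentration, and incubated for 48 hours before percent growth was determined.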 Activity calls are given as the source filed them. The calls were made as follows: active = growth percent below 10; inactive = the rest.
# Tested on: MDA-MB-468 breast
# Test: NCI-60 one-dose screen, 48 h (100 = growth as untreated, 0 = no growth, -100 = all killed)
# Conditions: 10 µM unless noted
row,Compound,growth
1,COC(=O)/C=C1\S/C(=N\NC(=O)c2cc3ccc2/C=C\c2ccc(cc2)/C=C\3)N(c2ccccc2)C1=O,-0.388% (active)
2,Cc1ccccc1Nc1nc2nonc2nc1Nc1cccc(C)c1C,12.3% (inactive)
3,C[n+]1c(/C=C/c2ccc([N+](=O)[O-])cc2)ccc2ccccc21,52.5% (inactive)
4,CC(=O)NC(Cc1ccccc1)C(=O)Oc1ccc2ccccc2c1 (stereo not given),107% (inactive) and 119% (inactive)
5,O=C(O)c1cc([N+](=O)[O-])ccc1Br,96.5% (inactive)
6,CCOC(=O)CNP(=O)(OC[C@@H](Cc1ccccc1)NC(=O)c1cc2ccccc2s1)Oc1ccccc1 (stereo not given in full),-5% (active)
7,Cc1nn(C)c2ncnc(N/N=C/c3cccc(O)c3O)c12,-11% (active)
8,COc1ccc2[nH]c(-c3ccc(Cl)cc3)cc(=O)c2c1,99% (inactive)
9,C=CCN(CC#N)CC=C,101% (inactive)
10,CSc1nnc2c(=O)n(C)c(=O)n(C)c2n1,108% (inactive)
11,COc1ccc2c(c1)OC1=C(C(=O)OC1)C2c1cc(OC)c2c(c1)OCO2 (stereo not given),-7.16% (active)
12,Cc1cc(-c2cc(C)c(O)c(C)c2)cc(C)c1O,26.1% (inactive)
13,CC1(C)CC[C@]2(C(=O)N[C@H](CO)Cc3ccccc3)CC[C@]3(C)C(=CC[C@@H]4[C@@]5(C)CCCNC(C)(C)[C@@H]5CC[C@]43C)[C@@H]2C1,37.8% (inactive)
14,O=c1cc(-c2ccccc2)nc2sc(-c3c[nH]c4ccc(F)cc34)nn12,67.4% (inactive)
15,Cc1nn(-c2ccc(Cl)cc2)c2nc3c(nc12)c(=O)oc1ccccc13,125% (inactive)
